AmpC no deterg = qHTS Inhibitors of AmpC Beta-Lactamase (assay without detergent); AmpC nitrocefin hydrolysis, absorbance 480 nm, 0.0001% Triton; P00811; 330,000 compounds, 0.52% hits; Potency, µM (highest dose often 57.1 µM), actives largely listed as inhibitors; further: nearly all actives have a fitted effect of over 20% in size
Target sequence (P00811 whole entry, looked up): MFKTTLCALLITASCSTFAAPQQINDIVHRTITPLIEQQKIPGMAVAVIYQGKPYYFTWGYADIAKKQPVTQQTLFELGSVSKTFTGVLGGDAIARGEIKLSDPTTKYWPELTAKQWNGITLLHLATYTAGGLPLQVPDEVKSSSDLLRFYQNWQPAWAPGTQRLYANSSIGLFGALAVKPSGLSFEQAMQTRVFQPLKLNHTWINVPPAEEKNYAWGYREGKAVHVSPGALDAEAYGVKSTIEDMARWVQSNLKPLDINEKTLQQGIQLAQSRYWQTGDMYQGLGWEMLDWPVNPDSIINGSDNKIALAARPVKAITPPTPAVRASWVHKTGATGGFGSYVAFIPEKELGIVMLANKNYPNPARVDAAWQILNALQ
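20 mM phosphate pH 7.0 + 0.01% (detergent screen) or 0.0001% Triton X-100; 5.3 nM AmpC reagent; cpd preinc 15 min RT; nitrocefin (800 uM stock) to start; A480 q20 s × 4 min; Activity was normalised to no-enzyme and no-compound control wells.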
AmpC inh detg = qHTS Inhibitors of AmpC Beta-Lactamase (assay with detergent); Potency, µM (top dose mostly 114 µM), most hits filed as inhibitors; P00811; AmpC hydrolysis of nitrocefin, absorbance 480 nm, 0.01% Triton; AID 485294, 2010; 370,000 compounds, 0.041% hits; further: nearly all actives have a fitted effect of over 25% in size
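AmpC (5.3 nM in the dispensed reagent) in 20 mM phosphate pH 7.0 with 0.01% (detergent screen) or 0.0001% Triton X-100 was preincubated with compounds for 15 min at room temperature. Nitrocefin was then added from an 800 uM solution, and hydrolysis was followed at 480 nm.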
Giardia FBPA inh = qHTS Assay for Inhibitors of Fructose-1,6-bisphosphate Aldolase from Giardia Lamblia | purified Giardia FBPA | 290,000 compounds, 0.71% hits | A8B2U2 | Potency, µM (series often up to 59.6 µM), hits mostly inhibitors | AID 2451, 2010; further: nearly all actives have a fitted effect of over 55% in size
Target sequence (A8B2U2 whole entry, looked up): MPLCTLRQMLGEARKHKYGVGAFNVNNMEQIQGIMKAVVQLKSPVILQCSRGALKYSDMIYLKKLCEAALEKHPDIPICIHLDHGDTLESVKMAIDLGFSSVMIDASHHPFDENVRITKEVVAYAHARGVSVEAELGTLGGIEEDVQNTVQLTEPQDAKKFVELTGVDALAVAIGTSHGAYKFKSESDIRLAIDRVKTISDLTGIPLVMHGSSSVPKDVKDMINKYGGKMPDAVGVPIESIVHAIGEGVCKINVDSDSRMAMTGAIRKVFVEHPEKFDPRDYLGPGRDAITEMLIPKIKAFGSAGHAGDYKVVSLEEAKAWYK
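Giardia FBPA (40 nM reagent) was preincubated 10 min at RT with compound (up to 57.5 uM final), then substrate plus GAPDH/TPI/NAD/arsenate coupling system with diaphorase/resazurin was added; resorufin fluorescence (525/598 nm) was read after 20 min.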
Sm TGR block = qHTS Assay for the Inhibitors of Schistosoma Mansoni Peroxiredoxins; 360,000 compounds, 3% hits; purified TGR, DTNB reduction, TNB absorbance 405 nm; Potency, µM (highest dose often 114 µM), hits mostly inhibitors; AID 485364, 2010; further: nearly all actives have a fitted effect of over 60% in size
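Kinetic colorimetric format: TGR-catalysed, NADPH-driven DTNB reduction monitored via TNB absorbance. Enzyme dispensed at 20 nM; compound exposure 15 min at room temperature before reaction start.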
Each line names hits and unclear results; the compound was inactive in the other large screens; ! = a repeat was not active. The list is not random: actives were taken first. Their share in the collection is about 3.6%. The call rests on the fitted dose curve; in most records, active means well fitted curve in the direction sought with a large enough effect; inconclusive means small, poorly fitted or top-dose-only effect, or another doubt; inactive means no such curve, though single readings can be large; an effect the other way counts as inactive or inconclusive.

COc1cc(CNCc2ccco2)cc(OC)c1O	Sm TGR block 15.8µM
Cc1cc(C(=O)CSc2nncs2)c(C)n1-c1ccc2c(c1)OCO2	AmpC no deterg 0.282µM, AmpC inh detg inconclusive
Nc1ncnc2c1ncn2[C@@H]1O[C@H](CNCc2ccc(OCC(=O)Nc3nccs3)cc2)[C@@H](O)[C@H]1O	none (no result: AmpC inh detg, Giardia FBPA inh, Sm TGR block)
O=C(c1cc2ccccc2o1)N(C1CC1)C1(C(=O)Nc2ccccc2)CCCC1	none
CCc1ccccc1N1CC23C=CC(O2)C(C(=O)OCC(C)C)C3C1=O (configuration not stated)	none
COc1ccc(/C=C(\C#N)C(=O)OCC(=O)NCc2ccccc2OC)cc1	AmpC no deterg 32µM, AmpC inh detg inconclusive (no result: Giardia FBPA inh)
O=C(O)CCCNc1cc(N2CCC3(CC2)OCCO3)c2noc3c2c1C(=O)c1ccccc1-3	Giardia FBPA inh inconclusive, Sm TGR block 8.9µM
CCc1ccc(CN(C)C(=O)C2=CC=CN3CCS(=O)(=O)N=C23)cc1	none (no result: Giardia FBPA inh)
COc1nsnc1NS(=O)(=O)c1ccc(NC(=S)NC(=O)c2ccncc2)cc1	Sm TGR block 32µM
CC(=O)N(CCC(c1ccccc1)c1ccco1)Cc1cccs1 (configuration not stated)	Sm TGR block 11µM
O=c1[nH]c2ccsc2c(=O)n1CCO	none
COc1cc(C(C[N+](=O)[O-])c2c(-c3ccccc3)cc3ccccn23)cc(OC)c1OC (configuration not stated)	Giardia FBPA inh inconclusive, Sm TGR block 8.9µM
CSc1ccccc1OCc1cc(C(=O)NCCc2nc(C)cc(C)n2)no1	AmpC inh detg inconclusive
CC(=O)c1cc(NC(=O)c2ccc(C)cc2)c(=O)oc1C	Sm TGR block 40µM
COc1ccccc1NC(=S)NCc1ccco1	Sm TGR block 35.5µM
O=C(Nc1cnn(Cc2ccc(F)cc2)c1)c1cc2nc(-c3ccco3)cc(C(F)(F)F)n2n1	AmpC inh detg inconclusive
O=C1Nc2ccccc2Oc2cc([N+](=O)[O-])ccc21	none
CCN1CCN(c2ccc([N+](=O)[O-])c(Sc3nc4ccccc4[nH]3)c2)CC1	none
O=S(=O)(c1ccc2nc(-c3ccco3)c(-c3ccco3)nc2c1)N1CCOCC1	Giardia FBPA inh 2.5µM, Sm TGR block 1.6µM
O=C(COC(=O)c1ccco1)NCc1ccc2c(c1)OCO2	none
NC(=O)C1CCN(C2CC(=O)N(c3cccc(F)c3)C2=O)CC1 (configuration not stated)	AmpC inh detg inconclusive, Sm TGR block 35µM
CN1CCN(C(c2ccc(C(F)(F)F)cc2)c2cc(Cl)c3cccnc3c2O)CC1 (configuration not stated)	Sm TGR block 0.63µM
O=C(c1cccs1)N1CCN(c2ccc(F)cc2)CC1	none
CCN1CCN(C(=O)CS(=O)(=O)Cc2nc(-c3ccc(C)cc3)oc2C)CC1	AmpC no deterg 10µM
O=C(CN1CCN(Cc2ccccc2)CC1)N/N=C/C=C/c1ccco1	Sm TGR block inconclusive
Cc1nc(SCC(=O)N2CCN(c3ccccn3)CC2)c(C#N)c(C)c1C	none (no result: AmpC inh detg, Giardia FBPA inh, Sm TGR block)
CCOc1ccc(CN(CCc2ccc3c(c2)OCO3)Cc2cc(OC)cc(OC)c2)cc1	none (no result: AmpC no deterg, Giardia FBPA inh)
O=C(Cn1cnc2sc(-c3ccccc3)cc2c1=O)NCc1ccccc1	AmpC inh detg inconclusive
COc1ccc2c(c1)CCc1c(C(=O)NCc3cccnc3)noc1-2	Giardia FBPA inh inconclusive, Sm TGR block 28.2µM
CCOc1ccc(C(=O)Nc2cc(-c3nc4ccccc4o3)ccc2C)cc1Cl	none (no result: AmpC no deterg, Giardia FBPA inh)
COc1cc(NC(=S)NCc2ccco2)cc(OC)c1OC	none
CCOC(=O)/C=C1\CC(C(=O)OCC)Oc2ccccc21 (configuration not stated)	none (no result: AmpC inh detg, Sm TGR block)
COc1ccc(CN2CCNCC2)cc1	Sm TGR block 50.1µM
Cc1nc(SCC(=O)NC(=O)NCc2ccccc2)nc(C)c1C	none
CN1CCN(C(c2ccc(Cl)cc2)c2cc(Cl)c3cccnc3c2O)CC1 (configuration not stated)	Sm TGR block 0.35µM
CN(C)c1cc[n+](CC(=O)N2c3ccccc3Sc3ccccc32)cc1	none (no result: Sm TGR block)
CCCC(O)(CCN(C)C)c1ccc(OC)cc1 (configuration not stated)	Sm TGR block 11µM
COc1ccc(N2C(=O)/C(=C/c3ccc(N(C)C)o3)C(=O)NC2=S)cc1	Sm TGR block inconclusive
Cc1cc(NC(=O)CCSc2ccccc2)no1	none
CN(CC(=O)Nc1ccc(F)c(F)c1F)C(=O)c1cc(-c2ccncc2)nc2ccccc12	none (no result: Giardia FBPA inh)
CCOC(=O)c1cc2c(=O)n3ccccc3nc2n(CC2CCCO2)c1=NC(=O)c1ccc(OC)cc1OC (configuration not stated)	none (no result: AmpC no deterg, Giardia FBPA inh)
COc1ccc2[nH]cc(C(=O)CCl)c2c1	Sm TGR block 2.8µM
COc1ccc2c(c1)OC(=O)CC2c1ccc2c(c1)OCO2 (configuration not stated)	none (no result: AmpC no deterg, AmpC inh detg, Sm TGR block)
CCOC(=O)Nc1ccc(NCc2ccc(F)cc2)nc1N	AmpC inh detg inconclusive, Sm TGR block 3.2µM
O=C(Nc1ccc(S(=O)(=O)Nc2nccs2)cc1)c1ccc(S(=O)(=O)N2CCOCC2)cc1	none
O=C1CC(=O)N(CCNc2ncc(C(F)(F)F)cc2Cl)C(=O)N1	AmpC inh detg inconclusive
C[C@H](NC(=O)CNC(=O)[C@@H](NC(=O)[C@H](Cc1ccccc1)NC(=O)CNC(=O)CNC[C@@H](N)Cc1ccccc1)[C@@H](C)O)C(=O)N[C@@H](CCCN=C(N)N)C(=O)N[C@@H](CCCCN)C(=O)N[C@@H](CO)C(=O)N[C@@H](C)C(=O)N[C@@H](CCCN=C(N)N)C(=O)N[C@@H](CCCCN)C(N)=O	none (no result: AmpC no deterg, AmpC inh detg, Sm TGR block)
COc1cc(OC)cc(C(=O)N[C@H](C(=O)OCC(=O)c2ccc(C)c([N+](=O)[O-])c2)C(C)C)c1	none (no result: AmpC inh detg, Giardia FBPA inh, Sm TGR block)
CCOc1ccccc1C(=O)Nc1ccc(C(=O)c2ccccc2)cc1	Sm TGR block 4.5µM
Cc1ccc(N2C(=O)C3C4C=CC(CNC(=S)N5CCN(c6ccccn6)CC5)(O4)C3C2=O)cc1 (configuration not stated)	Sm TGR block 2.8µM
S=C(NCc1cccs1)Nc1ccccc1Cl	Sm TGR block 11µM
COc1ccc(S(=O)(=O)Nc2ccccc2C(=O)NCc2cccnc2)cc1	none
CCOc1ccccc1NC(=O)c1nc(S(=O)(=O)Cc2ccccc2)ncc1Cl	Sm TGR block 3.5µM (no result: Giardia FBPA inh)
O=Cc1ccc(C(=O)OCC(=O)NC(=O)Nc2ccccc2F)cc1	AmpC no deterg 28µM (no result: AmpC inh detg, Giardia FBPA inh, Sm TGR block)
COc1cccc(CN2c3ccc(Br)cc3C(=O)CS2(=O)=O)c1	AmpC no deterg inconclusive (no result: Giardia FBPA inh)
O=C(/C=C/c1ccc2ccccc2n1)c1cc(Br)ccc1O	Sm TGR block 32µM
O=C(CCN1C(=O)S/C(=C\c2cccs2)C1=O)NC1=NCCS1	AmpC no deterg 22µM

Source: PubChem BioAssay
